# Source: PubChem BioAssay (Tox21)
# A number with no mark means an inactive call. Records with an inconclusive call do not appear. A call without a number means that no potency is given here. The source made the active and inactive calls. Unless noted, calls follow the shape of the full dose curve.
# Columns and labels:
# [1] = Nuclear factor erythroid 2-related factor 2/antioxidant responsive element (Nrf2/ARE) small molecule agonists: qHTS cell viability counter screen in human keratinocytes (AID 1919968; active = well fitted curve in the direction sought with a large enough effect in the repeat runs; an effect the other way counts as inactive or inconclusive; also: nearly all actives have a fitted effect of over 55% in size; also: potency is read from the fitted curve at half-maximal effect)
# Summary of the method: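 Stably transfected HaCaT (KeratinoSens), 1,500/well. Test agents in DMSO were applied for 23 h, 37 C/5% CO2. CellTiter-Fluor was incubated 1 h before the fluorescence read.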
# [2] = Nuclear factor erythroid 2-related factor 2/antioxidant responsive element (Nrf2/ARE) small molecule agonists: luciferase reporter gene qHTS assay in human keratinocytes (AID 1919969); also: nearly all actives have a fitted effect of over 35% in size; also: potency is read from the fitted curve at half-maximal effect
# [3] = biological target: Gonadotropin-releasing hormone receptor (Homo sapiens) (UniProt P30968); assay: Human gonadotropin-releasing hormone receptor (GnRHR) small molecule agonists, calcium flux assay in GnRHR-HEK293 cells (AID 1920063); also: nearly all actives have a fitted effect of over 35% in size
# Chain of Gonadotropin-releasing hormone receptor (Homo sapiens) (P30968 whole entry, looked up): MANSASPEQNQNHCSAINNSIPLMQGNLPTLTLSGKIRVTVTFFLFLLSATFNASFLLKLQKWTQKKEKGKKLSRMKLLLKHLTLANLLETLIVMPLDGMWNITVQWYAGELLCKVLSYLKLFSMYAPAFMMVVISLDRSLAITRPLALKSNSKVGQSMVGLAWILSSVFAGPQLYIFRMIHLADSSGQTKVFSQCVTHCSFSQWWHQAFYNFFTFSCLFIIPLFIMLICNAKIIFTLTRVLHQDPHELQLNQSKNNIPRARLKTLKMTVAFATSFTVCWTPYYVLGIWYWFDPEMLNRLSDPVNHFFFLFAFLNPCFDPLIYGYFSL
# Summary of the method: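 Stable human GnRHR HEK293 line. 18 h plating, then calcium dye for 1 h at 37 C. Agonist-mode compound addition from DMSO stocks; fluorescence monitored 3 min.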
# [4] = biological target: KiSS-1 receptor (Homo sapiens) (UniProt Q969F8); assay: Human kisspeptin (KISS1R) small molecule agonists, calcium flux assay in KISS1R-HEK293 cells (AID 1920064; active = well fitted curve in the direction sought with a large enough effect in the repeat runs; an effect the other way counts as inactive or inconclusive)
# Chain of KiSS-1 receptor (Homo sapiens) (Q969F8 whole entry, looked up): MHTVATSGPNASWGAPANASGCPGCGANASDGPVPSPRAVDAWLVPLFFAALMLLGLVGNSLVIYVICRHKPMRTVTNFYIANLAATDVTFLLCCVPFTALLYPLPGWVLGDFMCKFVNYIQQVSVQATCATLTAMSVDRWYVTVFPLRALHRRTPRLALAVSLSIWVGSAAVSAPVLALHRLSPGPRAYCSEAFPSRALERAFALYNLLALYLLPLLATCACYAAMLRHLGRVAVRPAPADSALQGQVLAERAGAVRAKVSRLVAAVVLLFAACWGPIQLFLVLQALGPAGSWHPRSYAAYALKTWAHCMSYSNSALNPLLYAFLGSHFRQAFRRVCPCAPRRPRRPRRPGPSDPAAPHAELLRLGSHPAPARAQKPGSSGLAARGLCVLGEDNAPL
# Summary of the method: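 After overnight (18 h) culture at 37 C/5% CO2, human KISS1R-HEK293 cells received calcium dye for 1 h, then test compound; emission at 540 nm (excitation 480 nm) was tracked for 3 min.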
# [5] = G protein-coupled receptor (GPCR) small molecule agonists, calcium flux assay: HEK293 wild type cell line counter screen (AID 1920065)
# Summary of the method: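 Following 18 h incubation at 37 C/5% CO2, plates got calcium dye for 1 h; compounds, ATP or DMSO were then pinned in and fluorescence followed kinetically (480/540 nm).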
# [6] = p53 small molecule agonists, cell-based qHTS assay with human liver microsomes: qHTS cell viability counter screen (AID 1963579); also: nearly all actives have a fitted effect of over 45% in size; also: potency is read from the fitted curve at half-maximal effect
# Summary of the method: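 p53RE-bla cells, 4,000/well, dosed 5 hours after plating, with human liver microsomes (0.5 mg/mL final) plus NADPH (0.5 mg/mL final), 16 hours at 37 C. Viability read as CellTiter-Glo luminescence after 30 min at room temperature.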
# [7] = p53 small molecule agonists, cell-based qHTS assay with rat liver microsomes: qHTS cell viability counter screen (AID 1963580); also: nearly all actives have a fitted effect of over 45% in size
# Summary of the method: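 Luminescent ATP readout (CellTiter-Glo, 30 min at room temperature) reports viability of p53RE-bla HCT-116 cells after 16 h at 37 C with test compounds under metabolic activation by rat liver microsomes and NADPH at 0.5 mg/mL final each.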
# [8] = p53 small molecule agonists, cell-based qHTS assay (AID 1963582; active = well fitted activation curve with a large enough effect in the signal ratio in the repeat runs, not every such curve was filed as active; the % refers to the signal ratio; also: potency is read from the fitted curve at half-maximal effect)
# Summary of the method: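 Measured: fluorescence from cleaved LiveBLAzer substrate. System: p53RE-bla cells, 16 h compound treatment at 37 C, 2 h substrate step at room temperature.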
# [9] = biological target: 5-hydroxytryptamine receptor 2A (Homo sapiens) (UniProt P28223); assay: 5-hydroxytryptamine receptor 2A (HTR2A) small molecule antagonists, cell-based qHTS assay (AID 1963586); also: nearly all actives have a fitted effect of over 45% in size
# Chain of 5-hydroxytryptamine receptor 2A (Homo sapiens) (P28223 whole entry, looked up): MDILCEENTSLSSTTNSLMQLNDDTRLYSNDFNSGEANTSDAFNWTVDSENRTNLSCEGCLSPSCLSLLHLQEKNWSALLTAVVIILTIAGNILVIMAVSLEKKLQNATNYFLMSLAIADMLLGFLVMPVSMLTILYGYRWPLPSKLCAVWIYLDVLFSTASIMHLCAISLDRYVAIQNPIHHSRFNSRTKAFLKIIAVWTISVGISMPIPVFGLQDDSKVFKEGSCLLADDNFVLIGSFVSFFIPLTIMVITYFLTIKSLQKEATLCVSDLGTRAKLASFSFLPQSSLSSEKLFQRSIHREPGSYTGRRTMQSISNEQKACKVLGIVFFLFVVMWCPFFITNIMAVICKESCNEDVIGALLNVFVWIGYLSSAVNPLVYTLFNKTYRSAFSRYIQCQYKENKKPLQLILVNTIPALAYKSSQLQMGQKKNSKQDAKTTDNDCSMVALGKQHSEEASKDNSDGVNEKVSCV
# Summary of the method: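 CHO cells stably expressing human HTR2A were plated for 18 h at 37 C, then loaded with calcium dye for 1 h. Compounds were preincubated 5 min at room temperature before DOI (4 nM solution) was added. Kinetic fluorescence was read for 3 min.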
# [10] = biological target: 5-hydroxytryptamine receptor 2A (Homo sapiens) (UniProt P28223); assay: 5-hydroxytryptamine receptor 2A (HTR2A) small molecule agonists, cell-based qHTS assay (AID 1963587); also: nearly all actives have a fitted effect of over 30% in size; also: potency is read from the fitted curve at half-maximal effect
# Summary of the method: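 HTR2A-CHO cells, plated 18 h at 37 C/5% CO2, dye-loaded 1 h at 37 C; compounds in DMSO added by pin tool (agonist mode). Intracellular calcium flux read as kinetic fluorescence on FDSS over 2 min at 1 s intervals.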
# [11] = biological target: Muscarinic acetylcholine receptor M1 (Homo sapiens) (UniProt P11229); assay: Cholinergic receptor muscarinic 1 (CHRM1) small molecule antagonists, cell-based qHTS assay (AID 1963588); also: nearly all actives have a fitted effect of over 40% in size
# Chain of Muscarinic acetylcholine receptor M1 (Homo sapiens) (P11229 whole entry, looked up): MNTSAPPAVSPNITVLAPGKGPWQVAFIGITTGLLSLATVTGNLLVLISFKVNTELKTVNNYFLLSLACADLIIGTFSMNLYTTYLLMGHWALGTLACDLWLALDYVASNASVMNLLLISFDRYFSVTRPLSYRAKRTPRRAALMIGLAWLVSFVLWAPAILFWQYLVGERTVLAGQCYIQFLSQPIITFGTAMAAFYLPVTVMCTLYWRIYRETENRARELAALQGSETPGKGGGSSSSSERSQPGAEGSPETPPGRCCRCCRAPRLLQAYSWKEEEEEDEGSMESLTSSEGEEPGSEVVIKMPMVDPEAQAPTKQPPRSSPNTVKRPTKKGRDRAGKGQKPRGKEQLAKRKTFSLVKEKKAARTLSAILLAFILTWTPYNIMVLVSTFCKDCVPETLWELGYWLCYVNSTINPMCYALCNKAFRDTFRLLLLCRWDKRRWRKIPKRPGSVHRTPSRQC
# Summary of the method: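 Compounds were tested at 15 concentrations in three independent runs. Dye-loaded CHRM1-CHO cells were exposed 5 min at room temperature before stimulation by acetylcholine added at 50nM. Intracellular calcium was read kinetically on FDSS for 3 min.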
# [12] = biological target: Muscarinic acetylcholine receptor M1 (Homo sapiens) (UniProt P11229); assay: Cholinergic receptor muscarinic 1 (CHRM1) small molecule agonists, cell-based qHTS assay (AID 1963589); also: nearly all actives have a fitted effect of over 35% in size
# Summary of the method: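 Kinetic fluorescence (1 s intervals) of calcium-sensitive dye in human M1 CHO cells after compound addition; cells pre-incubated 18 h at 37 C/5% CO2 and dye-loaded 1 h.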
# [13] = cAMP Responsive Elements (CRE) small molecule antagonists, cell-based qHTS assay (AID 1963591; active = well fitted inhibition curve with a large enough effect in the signal ratio in the repeat runs, not every such curve was filed as active; the % refers to the signal ratio; also: potency is read from the fitted curve at half-maximal effect)
# Summary of the method: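 Reporter line CRE-bla HEK 293T in dialyzed-FBS DMEM; cells preincubated 18 h, treated 3 h with compound plus NKH477 (0.25 uM final); LiveBLAzer FRET, 2 h RT.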
# [14] = biological target: Beta-2 adrenergic receptor (Homo sapiens) (UniProt P07550); assay: Adrenergic beta2 receptor (ADRB2) small molecule antagonists, cell-based qHTS assay (AID 1963592); also: series mostly up to about 92 µM; nearly all actives have a fitted effect of over 50% in size
# Chain of Beta-2 adrenergic receptor (Homo sapiens) (P07550 whole entry, looked up): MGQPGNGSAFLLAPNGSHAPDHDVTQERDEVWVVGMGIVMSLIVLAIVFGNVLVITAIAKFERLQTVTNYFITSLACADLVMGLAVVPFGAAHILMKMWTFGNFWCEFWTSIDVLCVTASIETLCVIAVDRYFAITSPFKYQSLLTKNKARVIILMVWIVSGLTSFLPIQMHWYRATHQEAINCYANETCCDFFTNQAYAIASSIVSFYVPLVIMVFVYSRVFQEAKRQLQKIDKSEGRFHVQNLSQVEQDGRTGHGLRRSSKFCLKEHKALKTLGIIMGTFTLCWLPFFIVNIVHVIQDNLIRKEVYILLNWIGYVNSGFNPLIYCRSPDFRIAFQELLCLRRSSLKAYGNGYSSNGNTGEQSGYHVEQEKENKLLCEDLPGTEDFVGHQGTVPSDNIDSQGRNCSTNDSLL
# Summary of the method: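 Assay format: CHO-ADRB2 cells, 18-20hr seeding at 37C/5% CO2, then compound plus 1nM isoproterenol agonist mix for 0.5hr RT. Homogeneous time-resolved fluorescence cAMP detection after 1hr, expressed as 665/615 nm ratio.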
# [15] = biological target: Beta-2 adrenergic receptor (Homo sapiens) (UniProt P07550); assay: Adrenergic beta2 receptor (ADRB2) small molecule agonists, cell-based qHTS assay (AID 1963593);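 also: CHO cells stably overexpressing human ADRB2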
# Summary of the method: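 CHO cells stably over-expressing ADRB2 were plated overnight at 37C, then dosed with compounds plus a stimulation mix containing 100uM IBMX and 25uM Ro-20-1724 for 0.5hr at room temperature. cAMP was measured by HTRF competition, 1hr.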
# [16] = biological target: D(2) dopamine receptor (Homo sapiens) (UniProt P14416); assay: Dopamine D2 receptor (DRD2) small molecule agonists, cell-based qHTS assay (AID 1963594); also: nearly all actives have a fitted effect of over 35% in size
# Chain of D(2) dopamine receptor (Homo sapiens) (P14416 whole entry, looked up): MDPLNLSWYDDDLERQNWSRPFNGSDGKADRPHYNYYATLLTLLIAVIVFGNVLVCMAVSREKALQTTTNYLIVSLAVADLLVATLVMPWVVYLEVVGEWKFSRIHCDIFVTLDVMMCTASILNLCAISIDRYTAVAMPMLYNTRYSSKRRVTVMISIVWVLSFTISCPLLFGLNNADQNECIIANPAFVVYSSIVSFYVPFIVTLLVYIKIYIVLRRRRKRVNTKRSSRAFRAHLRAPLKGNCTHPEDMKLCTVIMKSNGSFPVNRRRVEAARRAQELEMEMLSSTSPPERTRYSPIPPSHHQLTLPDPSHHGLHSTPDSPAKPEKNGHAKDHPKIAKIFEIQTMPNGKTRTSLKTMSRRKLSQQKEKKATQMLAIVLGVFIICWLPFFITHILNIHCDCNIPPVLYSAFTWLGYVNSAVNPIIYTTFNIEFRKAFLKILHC
# Summary of the method: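 HEK293 cells stably expressing DRD2 were cultured 24 h at 37 C, then given Ro20-1724 (0.1 mM final) and compounds for 10 min at room temperature. NKH477 (200nM) was then added for 30 min. cAMP was read by HTRF.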
# [17] = biological target: D(2) dopamine receptor (Homo sapiens) (UniProt P14416); assay: Dopamine D2 receptor (DRD2) small molecule antagonists, cell-based qHTS assay (AID 1963595; active = well fitted inhibition curve with a large enough effect in the signal ratio in the repeat runs, with a control signal flat; the % refers to the signal ratio)
# Summary of the method: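 In this cell-based antagonist screen, compounds act for 10 min at room temperature before a 30 min challenge with 12 nM quinpirole and 200 nM NKH477. cAMP is quantified by HTRF competition in DRD2-HEK293 cells containing 0.1 mM Ro20-1724.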
# [18] = p53 small molecule agonists, cell-based qHTS assay with rat liver microsomes (AID 1963578)
# Summary of the method: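 p53RE-bla cells, 4,000/well, pre-incubated 5 h, then given compounds plus rat liver microsomes (0.5 mg/mL final) and NADPH (0.5 mg/mL final). Incubation 16 h at 37 C; beta-lactamase reporter read by LiveBLAzer fluorescence after 2 h at room temperature.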
# [19] = p53 small molecule agonists, cell-based qHTS assay: qHTS cell viability counter screen (AID 1963581); also: nearly all actives have a fitted effect of over 45% in size; also: potency is read from the fitted curve at half-maximal effect
# Summary of the method: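 qHTS counter screen: 16 h compound exposure at 37 C of p53RE-bla HCT-116 cells (4,000 per well, seeded 5 h prior), cell viability by ATP luminescence.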
# [20] = cAMP Responsive Elements (CRE) small molecule agonists, cell-based qHTS assay (AID 1963590)
# Summary of the method: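 Test agents in DMSO were incubated 3 h at 37 C/5% CO2 with CRE-bla HEK 293T cells seeded 18 h earlier; LiveBLAzer B/G FRET substrate was added and read after 2 h at room temperature.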
smiles,measurement,setting,value
CC[N+](C)(CC)CC,Potency,[1],inactive
same,Potency,[2],inactive
same,Potency,[3],inactive
same,Potency,[4],inactive
same,Potency,[5],inactive
same,Potency,[6],inactive
same,Potency,[7],inactive
same,Potency,[8],inactive
same,Potency,[9],inactive
same,Potency,[10],inactive
same,Potency,[11],inactive
same,Potency,[12],inactive
same,Potency,[13],inactive
same,Potency,[14],inactive
same,Potency,[15],inactive
same,Potency,[16],inactive
same,Potency,[17],inactive
CC(=O)OC(OC(C)=O)c1ccc([N+](=O)[O-])o1,Potency,[1],62.2 µM (active)
same,Potency,[2],24.8 µM (active)
same,Potency,[3],inactive
same,Potency,[4],inactive
same,Potency,[5],inactive
same,Potency,[18],inactive
same,Potency,[10],inactive
same,Potency,[11],inactive
same,Potency,[12],inactive
same,Potency,[16],inactive
same,Potency,[17],inactive
O=C(O)[C@H](O)c1ccccc1,Potency,[1],inactive
same,Potency,[2],inactive
same,Potency,[3],inactive
same,Potency,[4],inactive
same,Potency,[5],inactive
same,Potency,[18],inactive
same,Potency,[6],inactive
same,Potency,[7],inactive
same,Potency,[19],inactive
same,Potency,[8],inactive
same,Potency,[9],inactive
same,Potency,[10],inactive
same,Potency,[11],inactive
same,Potency,[12],inactive
same,Potency,[20],inactive
same,Potency,[13],inactive
same,Potency,[14],inactive
same,Potency,[15],inactive
same,Potency,[17],inactive
CC(C)C[C@H](NC(=O)[C@H](Cc1ccccc1)NC(=O)c1cnccn1)B(O)O,Potency,[1],0.596 µM (active)
same,Potency,[2],0.0422 µM (active)
same,Potency,[3],inactive
same,Potency,[4],inactive
same,Potency,[5],inactive
same,Potency,[6],890 nM (active)
same,Potency,[19],707 nM (active)
same,Potency,[8],14.1 nM (active)
same,Potency,[9],inactive
same,Potency,[10],inactive
same,Potency,[11],inactive
same,Potency,[12],inactive
same,Potency,[20],inactive
same,Potency,[13],944 nM (active)
same,Potency,[14],inactive
same,Potency,[16],inactive
same,Potency,[17],inactive
CC1=CCCC(C)(C)C12CCC(C)O2 (stereo not drawn),Potency,[1],inactive
same,Potency,[2],inactive
same,Potency,[3],inactive
same,Potency,[4],inactive
same,Potency,[5],inactive
same,Potency,[6],inactive
same,Potency,[7],inactive
same,Potency,[19],inactive
same,Potency,[8],inactive
same,Potency,[10],inactive
same,Potency,[11],inactive
same,Potency,[12],inactive
same,Potency,[20],inactive
same,Potency,[13],inactive
same,Potency,[16],inactive
CCCCCCCCCCCCCCCCN(C)C,"activity change, negative = cytotoxicity",[1],3.36% [at 8.39 µM]
same,"activity, positive = activation",[2],-0.511% [at 8.39 µM]
same,activity change,[3],"-0.722% [at 5.22 µM, hits give high values]"
same,activation,[4],5.47% [at 6.97 µM]
same,activation,[5],-0.794% [at 5.23 µM]
same,activation,[18],-0.0918% [at 5.99 µM]
same,"activity change, negative = cytotoxicity",[6],-6.23% [at 5.99 µM]
same,"activity change, negative = cytotoxicity",[7],1.34% [at 5.99 µM]
same,"activity change, negative = cytotoxicity",[19],8.26% [at 5.99 µM]
same,activation,[8],9.5% [at 5.99 µM]
same,"activity, negative = inhibition",[9],-3.75% [at 5.62 µM]
same,activation,[10],3.51% [at 7.02 µM]
same,"activity, negative = inhibition",[11],5.3% [at 5.58 µM]
same,activation,[12],0.295% [at 6.97 µM]
same,activation,[20],-1.13% [at 8.39 µM]
same,"activity change, negative = inhibition",[13],1.36% [at 8.39 µM]
same,"activity change, negative = inhibition",[14],-8.88% [at 8.39 µM]
same,activation,[16],-3.52% [at 8.39 µM]
Nc1ccc(N)c2ccccc12,Potency,[1],27.3 µM (active)
same,Potency,[2],7.69 µM (active)
same,Potency,[3],inactive
same,Potency,[4],inactive
same,Potency,[5],inactive
same,Potency,[18],inactive
same,Potency,[8],inactive
same,Potency,[10],7.75 µM (active)
same,Potency,[11],inactive
same,Potency,[12],inactive
same,Potency,[20],inactive
same,Potency,[17],inactive
C[Si](C)(C)C,Potency,[1],inactive
same,Potency,[2],inactive
same,Potency,[3],inactive
same,Potency,[4],inactive
same,Potency,[5],inactive
same,Potency,[6],inactive
same,Potency,[19],inactive
same,Potency,[8],inactive
same,Potency,[10],inactive
same,Potency,[11],inactive
same,Potency,[12],inactive
same,Potency,[20],inactive
same,Potency,[13],inactive
same,Potency,[17],inactive
